{
  "source": "the supplement of paper PMC12350171",
  "note": "Structures can show the parent of a compound that is named as a salt.",
  "data": [
    {"tested_on": "Yersinia pseudotuberculosis", "test": "growth AUC normalised to DMSO control (fraction of control); higher = less growth inhibition, active = hit call of the paper", "conditions": "20 µM;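 active = AUC significantly below DMSO controls by Student t-fit with adjusted P under 0.01; inactive = not significantly reduced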", "method_in_brief": "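Pathogens were passaged twice under anaerobic conditions, then inoculated into pre-reduced mGAM plates at a starting OD578 of 0.01, with compound at 20 μM and 1% DMSO, and sealed with breathable membranes. For Haemophilus parainfluenzae, the medium was supplemented with hemin and NAD. OD578 was read every hour for 24 h in three biological replicates. Growth-curve AUC was calculated by the trapezoidal rule up to the exponential-to-stationary transition and normalised to DMSO controls on the same plate.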", "values": [
      {"smiles": "CN(C)[C@@H]1C(=O)C(C(N)=O)=C(O)[C@@]2(O)C(=O)C3=C(O)c4c(O)cccc4[C@@](C)(O)[C@H]3C[C@@H]12", "note": "[Tetracycline hydrochloride]", "growth AUC normalised to DMSO control": "0.0501 (active)"},
      {"smiles": "CC(Cc1ccc(O)cc1)NCC(O)c1cc(O)cc(O)c1", "note": "(centres undefined) [Fenoterol hydrobromide]", "growth AUC normalised to DMSO control": "0.998 (inactive)"},
      {"smiles": "Clc1ccc(C(OCCN2CCCCC2)c2ccccc2)cc1", "note": "(centres undefined) [Cloperastine hydrochloride]", "growth AUC normalised to DMSO control": "1.03 (inactive)"},
      {"smiles": "CC(O)(CS(=O)(=O)c1ccc(F)cc1)C(=O)Nc1ccc(C#N)c(C(F)(F)F)c1", "note": "(centres undefined) [Bicalutamide]", "growth AUC normalised to DMSO control": "1.01 (inactive)"},
      {"smiles": "CCN(C(C)=O)c1cccc(-c2ccnc3c(C#N)cnn23)c1", "note": "[Zaleplon]", "growth AUC normalised to DMSO control": "1 (inactive)"},
      {"smiles": "NCCCNCCSP(=O)(O)O", "note": "[Amifostine]", "growth AUC normalised to DMSO control": "0.992 (inactive)"},
      {"smiles": "C[C@]12COC(=O)C[C@@H]1CC[C@@H]1[C@@H]2CC[C@@]2(C)[C@H]1CC[C@]2(C)O", "note": "[Oxandrolone]", "growth AUC normalised to DMSO control": "0.963 (inactive)"},
      {"smiles": "Oc1cc(Cl)ccc1Oc1ccc(Cl)cc1Cl", "note": "[Triclosan]", "growth AUC normalised to DMSO control": "0.911 (inactive)"},
      {"smiles": "C=CCN1CC[C@]23c4c5ccc(O)c4O[C@H]2C(=O)CC[C@@]3(O)[C@H]1C5", "note": "[Naloxone hydrochloride]", "growth AUC normalised to DMSO control": "1.01 (inactive)"},
      {"smiles": "CC(=O)OCC(=O)[C@H]1CC[C@H]2[C@@H]3CC[C@H]4C[C@H](O)CC[C@]4(C)[C@H]3C(=O)C[C@]12C", "note": "[Alfadolone acetate]", "growth AUC normalised to DMSO control": "0.992 (inactive)"},
      {"smiles": "S=C(NC1CCCCC1)N1CCC(c2cnc[nH]2)CC1", "note": "[Thioperamide maleate]", "growth AUC normalised to DMSO control": "0.991 (inactive)"},
      {"smiles": "CN1CCN(C(=O)OC2c3nccnc3C(=O)N2c2ccc(Cl)cn2)CC1", "note": "(centres undefined) [Zopiclone]", "growth AUC normalised to DMSO control": "0.996 (inactive)"},
      {"smiles": "CN1C(=O)CCS(=O)(=O)C1c1ccc(Cl)cc1", "note": "(centres undefined) [Chlormezanone]", "growth AUC normalised to DMSO control": "0.995 (inactive)"},
      {"smiles": "CN(C)[C@@H]1C(=O)C(C(N)=O)=C(O)[C@@]2(O)C(=O)C3=C(O)c4c(O)cccc4[C@@](C)(O)[C@H]3[C@H](O)[C@@H]12", "note": "[Oxytetracycline dihydrate]", "growth AUC normalised to DMSO control": "0.0752 (active)"},
      {"smiles": "N[C@@H]1C[C@H]1c1ccccc1", "note": "[Tranylcypromine hydrochloride]", "growth AUC normalised to DMSO control": "0.959 (inactive)"},
      {"smiles": "NC(=O)C[S+]([O-])C(c1ccccc1)c1ccccc1", "note": "(centres undefined) [Modafinil]", "growth AUC normalised to DMSO control": "0.998 (inactive)"},
      {"smiles": "COc1ccc(C(=O)N2CCCC2=O)cc1", "note": "[Aniracetam]", "growth AUC normalised to DMSO control": "0.972 (inactive)"},
      {"smiles": "C[C@]12CCC(=O)C(O)=C1CC[C@@H]1[C@@H]2CC[C@]2(C)C(=O)CC[C@@H]12", "note": "[Formestane]", "growth AUC normalised to DMSO control": "0.997 (inactive)"},
      {"smiles": "CCC(=O)O[C@H]1CC[C@H]2[C@@H]3CCC4=CC(=O)CC[C@]4(C)[C@H]3CC[C@]12C", "note": "[Testosterone propionate]", "growth AUC normalised to DMSO control": "0.989 (inactive)"},
      {"smiles": "CCNCC(O)c1cccc(O)c1", "note": "(centres undefined) [Etilefrine hydrochloride]", "growth AUC normalised to DMSO control": "0.979 (inactive)"},
      {"smiles": "CC(=O)OC1CN2CCC1CC2", "note": "(centres undefined) [Aceclidine hydrochloride]", "growth AUC normalised to DMSO control": "0.994 (inactive)"},
      {"smiles": "CN1[C@@H]2CC[C@H]1C[C@@H](OC1c3ccccc3CCc3ccccc31)C2", "note": "[Deptropine citrate]", "growth AUC normalised to DMSO control": "0.965 (inactive)"},
      {"smiles": "NC(=O)CN1CCCC1=O", "note": "[Piracetam]", "growth AUC normalised to DMSO control": "0.993 (inactive)"},
      {"smiles": "CC(=O)[C@H]1CC[C@H]2[C@@H]3CC[C@H]4C[C@H](O)CC[C@]4(C)[C@H]3C(=O)C[C@]12C", "note": "[Alfaxalone]", "growth AUC normalised to DMSO control": "1.01 (inactive)"},
      {"smiles": "CCC1(c2ccc(N)cc2)CCC(=O)NC1=O", "note": "(centres undefined) [Glutethimide, para-amino]", "growth AUC normalised to DMSO control": "0.988 (inactive)"},
      {"smiles": "COc1ccc(Cc2nccc3cc(OC)c(OC)cc23)cc1OC", "note": "[Papaverine hydrochloride]", "growth AUC normalised to DMSO control": "0.997 (inactive)"},
      {"smiles": "C[C@]12Cc3c[nH]nc3C[C@@H]1CC[C@@H]1[C@@H]2CC[C@@]2(C)[C@H]1CC[C@]2(C)O", "note": "[Stanozolol]", "growth AUC normalised to DMSO control": "1 (inactive)"},
      {"smiles": "O=c1[nH]c2ccccc2n1C1CCN(CCCC(c2ccc(F)cc2)c2ccc(F)cc2)CC1", "note": "[Pimozide]", "growth AUC normalised to DMSO control": "1.02 (inactive)"},
      {"smiles": "CN1CCC2(C)c3cc(O)ccc3N(C)C12", "note": "(single isomer, unassigned; (-)) [(-) Eseroline fumarate salt]", "growth AUC normalised to DMSO control": "1.01 (inactive)"},
      {"smiles": "CC[C@@H](CO)NC(=O)[C@@H]1C=C2c3cccc4[nH]cc(c34)C[C@H]2N(C)C1", "note": "[Methylergometrine maleate]", "growth AUC normalised to DMSO control": "0.998 (inactive)"},
      {"smiles": "COc1ccc2c(c1)[C@]13CCCC[C@@H]1[C@H](C2)N(C)CC3", "note": "[Dextromethorphan hydrobromide monohydrate]", "growth AUC normalised to DMSO control": "0.97 (inactive)"},
      {"smiles": "O=P1(N(CCCl)CCCl)NCCCO1", "note": "(centres undefined) [Cyclophosphamide]", "growth AUC normalised to DMSO control": "1.01 (inactive)"},
      {"smiles": "CN1C[C@H](CNC(=O)OCc2ccccc2)C[C@@H]2c3cccc4c3c(cn4C)C[C@H]21", "note": "[Metergoline]", "growth AUC normalised to DMSO control": "0.993 (inactive)"},
      {"smiles": "O=[N+]([O-])O[C@H]1CO[C@H]2[C@@H]1OC[C@H]2O[N+](=O)[O-]", "note": "[Isosorbide dinitrate]", "growth AUC normalised to DMSO control": "1.01 (inactive)"},
      {"smiles": "CCC(=O)O[C@@](Cc1ccccc1)(c1ccccc1)[C@@H](C)CN(C)C", "note": "[Levopropoxyphene napsylate]", "growth AUC normalised to DMSO control": "1.02 (inactive)"},
      {"smiles": "CCCC[N+]1(C)[C@@H]2C[C@@H](OC(=O)[C@H](CO)c3ccccc3)C[C@H]1[C@@H]1O[C@@H]12", "note": "(some centres undefined) [N-Butylscopolammonium bromide]", "growth AUC normalised to DMSO control": "1.02 (inactive)"},
      {"smiles": "C[C@]12CC[C@H](O)C[C@H]1CC[C@@H]1[C@@H]2C[C@@H](O)[C@]2(C)[C@@H](C3=CC(=O)OC3)CC[C@]12O", "note": "[Digoxigenin]", "growth AUC normalised to DMSO control": "0.998 (inactive)"},
      {"smiles": "OC(c1ccccc1)(c1ccccc1)C1CCNCC1", "note": "[Azacyclonol]", "growth AUC normalised to DMSO control": "1 (inactive)"},
      {"smiles": "CN1[C@@H]2C[C@@H](OC(=O)[C@H](CO)c3ccccc3)C[C@H]1[C@@H]1O[C@@H]12", "note": "[Scopolamine hydrochloride]", "growth AUC normalised to DMSO control": "1.03 (inactive)"}
    ]}
  ]
}
